# Measured values reported in PMC11062922 (Nature Chemical Biology, 2023).
# Like-named read-outs stand apart in the source and are kept apart here.
# What was measured:
# RPS6KA4 = settings: read-out: apparent Kd, n = 1
# TNIK = settings: read-out: apparent Kd, n = 1
# [1] = compound concentrations:100 nM and 1000 nM (sheet 'Lestaurtinib' of Supplementary Table 1),run:Lestaurtinib_02624_R1,Plate:MR020
# [2] = compound concentrations:100 nM and 1000 nM (sheet 'Lestaurtinib' of Supplementary Table 1),run:Lestaurtinib_02624_R2,Plate:MR020
# [3] = compound concentrations:100 nM and 1000 nM (sheet 'Lestaurtinib' of Supplementary Table 1),run:Lestaurtinib_02724_R3,Plate:MR021
# [4] = compound concentrations:100 nM and 1000 nM (sheet 'Lestaurtinib' of Supplementary Table 1),run:Lestaurtinib_02741_R1,Plate:MR023
# [5] = compound concentrations:100 nM and 1000 nM (sheet 'Lestaurtinib' of Supplementary Table 1),run:Lestaurtinib_02741_R2,Plate:MR023
# [6] = compound concentrations:100 nM and 1000 nM (sheet 'Lestaurtinib' of Supplementary Table 1),run:Lestaurtinib_02741_R3,Plate:MR023
# [7] = compound concentrations:100 nM and 1000 nM (sheet 'Lestaurtinib' of Supplementary Table 1),run:Lestaurtinib_02752_R1,Plate:MR025
# [8] = compound concentrations:100 nM and 1000 nM (sheet 'Lestaurtinib' of Supplementary Table 1),run:Lestaurtinib_02765_R2,Plate:MR026
# [9] = compound concentrations:100 nM and 1000 nM (sheet 'Lestaurtinib' of Supplementary Table 1),run:Lestaurtinib_02766_R2,Plate:MR027
# [10] = compound concentrations:100 nM and 1000 nM (sheet 'Lestaurtinib' of Supplementary Table 1),run:Lestaurtinib_02766_R3,Plate:MR027
# [11] = compound concentrations:100 nM and 1000 nM (sheet 'Lestaurtinib' of Supplementary Table 1),run:Lestaurtinib_02768_R1,Plate:MR028
# [12] = compound concentrations:100 nM and 1000 nM (sheet 'Lestaurtinib' of Supplementary Table 1),run:Lestaurtinib_02768_R3,Plate:MR028
substance,measurement,setting,value
Lestaurtinib,potency estimated from few doses,"RPS6KA4; compound concentrations:100 nM and 1000 nM (sheet 'Lestaurtinib' of Supplementary Table 1),run:Lestaurtinib_02606_R2,Plate:MR019",1310 nM
same,potency estimated from few doses,"RPS6KA4; compound concentrations:100 nM and 1000 nM (sheet 'Lestaurtinib' of Supplementary Table 1),run:Lestaurtinib_02606_R3,Plate:MR019",1340 nM
same,potency estimated from few doses,RPS6KA4; [1],1570 nM
same,potency estimated from few doses,RPS6KA4; [2],952 nM
same,potency estimated from few doses,"RPS6KA4; compound concentrations:100 nM and 1000 nM (sheet 'Lestaurtinib' of Supplementary Table 1),run:Lestaurtinib_02724_R1,Plate:MR021",1570 nM
same,potency estimated from few doses,"RPS6KA4; compound concentrations:100 nM and 1000 nM (sheet 'Lestaurtinib' of Supplementary Table 1),run:Lestaurtinib_02724_R2,Plate:MR021",1150 nM
same,potency estimated from few doses,RPS6KA4; [3],731 nM
same,potency estimated from few doses,RPS6KA4; [4],865 nM
same,potency estimated from few doses,RPS6KA4; [5],999 nM
same,potency estimated from few doses,RPS6KA4; [6],1130 nM
same,potency estimated from few doses,"RPS6KA4; compound concentrations:100 nM and 1000 nM (sheet 'Lestaurtinib' of Supplementary Table 1),run:Lestaurtinib_02748_R1,Plate:MR024",769 nM
same,potency estimated from few doses,"RPS6KA4; compound concentrations:100 nM and 1000 nM (sheet 'Lestaurtinib' of Supplementary Table 1),run:Lestaurtinib_02748_R3,Plate:MR024",638 nM
same,potency estimated from few doses,RPS6KA4; [7],1210 nM
same,potency estimated from few doses,"RPS6KA4; compound concentrations:100 nM and 1000 nM (sheet 'Lestaurtinib' of Supplementary Table 1),run:Lestaurtinib_02765_R1,Plate:MR026",1510 nM
same,potency estimated from few doses,RPS6KA4; [8],1150 nM
same,potency estimated from few doses,"RPS6KA4; compound concentrations:100 nM and 1000 nM (sheet 'Lestaurtinib' of Supplementary Table 1),run:Lestaurtinib_02766_R1,Plate:MR027",911 nM
same,potency estimated from few doses,RPS6KA4; [9],974 nM
same,potency estimated from few doses,RPS6KA4; [10],783 nM
same,potency estimated from few doses,RPS6KA4; [11],814 nM
same,potency estimated from few doses,"RPS6KA4; compound concentrations:100 nM and 1000 nM (sheet 'Lestaurtinib' of Supplementary Table 1),run:Lestaurtinib_02768_R2,Plate:MR028",841 nM
same,potency estimated from few doses,RPS6KA4; [12],954 nM
same,potency estimated from few doses,"RPS6KA4; compound concentrations:100 nM and 1000 nM (sheet 'Lestaurtinib' of Supplementary Table 1),run:Lestaurtinib_02795_R2,Plate:MR022",1420 nM
same,potency estimated from few doses,"RPS6KA4; compound concentrations:100 nM and 1000 nM (sheet 'Lestaurtinib' of Supplementary Table 1),run:Lestaurtinib_02802_R2,Plate:MR029",865 nM
same,potency estimated from few doses,"RPS6KA4; compound concentrations:100 nM and 1000 nM (sheet 'Lestaurtinib' of Supplementary Table 1),run:Lestaurtinib_02802_R3,Plate:MR029",770 nM
same,potency estimated from few doses,"RPS6KA4; compound concentrations:100 nM and 1000 nM (sheet 'Lestaurtinib' of Supplementary Table 1),run:Lestaurtinib_02896_R1,Plate:MR030",748 nM
same,potency estimated from few doses,"RPS6KA4; compound concentrations:100 nM and 1000 nM (sheet 'Lestaurtinib' of Supplementary Table 1),run:Lestaurtinib_02896_R2,Plate:MR030",1150 nM
same,potency estimated from few doses,"RPS6KA4; compound concentrations:100 nM and 1000 nM (sheet 'Lestaurtinib' of Supplementary Table 1),run:Lestaurtinib_03172_R1,Plate:MR031",1350 nM
same,potency estimated from few doses,"RPS6KA4; compound concentrations:100 nM and 1000 nM (sheet 'Lestaurtinib' of Supplementary Table 1),run:Lestaurtinib_03172_R2,Plate:MR031",771 nM
same,potency estimated from few doses,"RPS6KA4; compound concentrations:100 nM and 1000 nM (sheet 'Lestaurtinib' of Supplementary Table 1),run:Lestaurtinib_03252_R2,Plate:MR032",1300 nM
same,potency estimated from few doses,"RPS6KA4; compound concentrations:100 nM and 1000 nM (sheet 'Lestaurtinib' of Supplementary Table 1),run:Lestaurtinib_03260_R3,Plate:MR033",1400 nM
same,potency estimated from few doses,"TNIK; compound concentrations:100 nM and 1000 nM (sheet 'Lestaurtinib' of Supplementary Table 1),run:Lestaurtinib_02339_R2,Plate:MR001",798 nM
same,potency estimated from few doses,"TNIK; compound concentrations:100 nM and 1000 nM (sheet 'Lestaurtinib' of Supplementary Table 1),run:Lestaurtinib_02364_R2,Plate:MR002",206 nM
same,potency estimated from few doses,"TNIK; compound concentrations:100 nM and 1000 nM (sheet 'Lestaurtinib' of Supplementary Table 1),run:Lestaurtinib_02367_R1,Plate:MR003",1130 nM
same,potency estimated from few doses,"TNIK; compound concentrations:100 nM and 1000 nM (sheet 'Lestaurtinib' of Supplementary Table 1),run:Lestaurtinib_02367_R2,Plate:MR003",460 nM
same,potency estimated from few doses,"TNIK; compound concentrations:100 nM and 1000 nM (sheet 'Lestaurtinib' of Supplementary Table 1),run:Lestaurtinib_02367_R3,Plate:MR003",1930 nM
same,potency estimated from few doses,"TNIK; compound concentrations:100 nM and 1000 nM (sheet 'Lestaurtinib' of Supplementary Table 1),run:Lestaurtinib_02407_R1,Plate:MR005",160 nM
same,potency estimated from few doses,"TNIK; compound concentrations:100 nM and 1000 nM (sheet 'Lestaurtinib' of Supplementary Table 1),run:Lestaurtinib_02407_R2,Plate:MR005",772 nM
same,potency estimated from few doses,"TNIK; compound concentrations:100 nM and 1000 nM (sheet 'Lestaurtinib' of Supplementary Table 1),run:Lestaurtinib_02407_R3,Plate:MR005",136 nM
same,potency estimated from few doses,"TNIK; compound concentrations:100 nM and 1000 nM (sheet 'Lestaurtinib' of Supplementary Table 1),run:Lestaurtinib_02422_R1,Plate:MR006",1750 nM
same,potency estimated from few doses,"TNIK; compound concentrations:100 nM and 1000 nM (sheet 'Lestaurtinib' of Supplementary Table 1),run:Lestaurtinib_02437_R1,Plate:MR007",1310 nM
same,potency estimated from few doses,"TNIK; compound concentrations:100 nM and 1000 nM (sheet 'Lestaurtinib' of Supplementary Table 1),run:Lestaurtinib_02443_R2,Plate:MR009",687 nM
same,potency estimated from few doses,"TNIK; compound concentrations:100 nM and 1000 nM (sheet 'Lestaurtinib' of Supplementary Table 1),run:Lestaurtinib_02473_R1,Plate:MR010",165 nM
same,potency estimated from few doses,"TNIK; compound concentrations:100 nM and 1000 nM (sheet 'Lestaurtinib' of Supplementary Table 1),run:Lestaurtinib_02482_R1,Plate:MR011",994 nM
same,potency estimated from few doses,"TNIK; compound concentrations:100 nM and 1000 nM (sheet 'Lestaurtinib' of Supplementary Table 1),run:Lestaurtinib_02487_R2,Plate:MR012",159 nM
same,potency estimated from few doses,"TNIK; compound concentrations:100 nM and 1000 nM (sheet 'Lestaurtinib' of Supplementary Table 1),run:Lestaurtinib_02487_R3,Plate:MR012",481 nM
same,potency estimated from few doses,"TNIK; compound concentrations:100 nM and 1000 nM (sheet 'Lestaurtinib' of Supplementary Table 1),run:Lestaurtinib_02496_R2,Plate:MR013",764 nM
same,potency estimated from few doses,"TNIK; compound concentrations:100 nM and 1000 nM (sheet 'Lestaurtinib' of Supplementary Table 1),run:Lestaurtinib_02496_R3,Plate:MR013",887 nM
same,potency estimated from few doses,"TNIK; compound concentrations:100 nM and 1000 nM (sheet 'Lestaurtinib' of Supplementary Table 1),run:Lestaurtinib_02566_R1,Plate:MR014",845 nM
same,potency estimated from few doses,"TNIK; compound concentrations:100 nM and 1000 nM (sheet 'Lestaurtinib' of Supplementary Table 1),run:Lestaurtinib_02566_R2,Plate:MR014",581 nM
same,potency estimated from few doses,"TNIK; compound concentrations:100 nM and 1000 nM (sheet 'Lestaurtinib' of Supplementary Table 1),run:Lestaurtinib_02572_R3,Plate:MR015",52 nM
same,potency estimated from few doses,"TNIK; compound concentrations:100 nM and 1000 nM (sheet 'Lestaurtinib' of Supplementary Table 1),run:Lestaurtinib_02577_R2,Plate:MR016",582 nM
same,potency estimated from few doses,"TNIK; compound concentrations:100 nM and 1000 nM (sheet 'Lestaurtinib' of Supplementary Table 1),run:Lestaurtinib_02577_R3,Plate:MR016",885 nM
same,potency estimated from few doses,"TNIK; compound concentrations:100 nM and 1000 nM (sheet 'Lestaurtinib' of Supplementary Table 1),run:Lestaurtinib_02584_R1,Plate:MR017",680 nM
same,potency estimated from few doses,"TNIK; compound concentrations:100 nM and 1000 nM (sheet 'Lestaurtinib' of Supplementary Table 1),run:Lestaurtinib_02584_R2,Plate:MR017",717 nM
same,potency estimated from few doses,"TNIK; compound concentrations:100 nM and 1000 nM (sheet 'Lestaurtinib' of Supplementary Table 1),run:Lestaurtinib_02584_R3,Plate:MR017",641 nM
same,potency estimated from few doses,"TNIK; compound concentrations:100 nM and 1000 nM (sheet 'Lestaurtinib' of Supplementary Table 1),run:Lestaurtinib_02601_R1,Plate:MR018",756 nM
same,potency estimated from few doses,"TNIK; compound concentrations:100 nM and 1000 nM (sheet 'Lestaurtinib' of Supplementary Table 1),run:Lestaurtinib_02601_R2,Plate:MR018",146 nM
same,potency estimated from few doses,TNIK; [1],562 nM
same,potency estimated from few doses,TNIK; [2],154 nM
same,potency estimated from few doses,TNIK; [3],507 nM
same,potency estimated from few doses,TNIK; [4],208 nM
same,potency estimated from few doses,TNIK; [5],627 nM
same,potency estimated from few doses,TNIK; [6],536 nM
same,potency estimated from few doses,TNIK; [7],708 nM
same,potency estimated from few doses,"TNIK; compound concentrations:100 nM and 1000 nM (sheet 'Lestaurtinib' of Supplementary Table 1),run:Lestaurtinib_02752_R2,Plate:MR025",671 nM
same,potency estimated from few doses,TNIK; [8],797 nM
same,potency estimated from few doses,"TNIK; compound concentrations:100 nM and 1000 nM (sheet 'Lestaurtinib' of Supplementary Table 1),run:Lestaurtinib_02765_R3,Plate:MR026",836 nM
same,potency estimated from few doses,TNIK; [9],806 nM
same,potency estimated from few doses,TNIK; [10],130 nM
same,potency estimated from few doses,TNIK; [11],142 nM
same,potency estimated from few doses,TNIK; [12],785 nM
same,potency estimated from few doses,"TNIK; compound concentrations:100 nM and 1000 nM (sheet 'Lestaurtinib' of Supplementary Table 1),run:Lestaurtinib_02795_R1,Plate:MR022",573 nM
